Compound activity as filed in PubChem.
Compounds with a hit are over-represented: about 19% of the library has one in this group of screens.
TDP1 block = qHTS Assay for Inhibitors of Tyrosyl-DNA Phosphodiesterase (TDP1). AID 485290, 2010. Tyrosyl-DNA phosphodiesterase 1 (Homo sapiens), Q9NUW8. recombinant TDP1, AlphaScreen DNA substrate cleavage. 350,000 compounds, 0.28% hits. Potency, µM (doses to about 130 µM), without a hit: at the top dose activity change, negative = inhibition, actives largely listed as inhibitors; further: potency means the concentration at half of the fitted maximal effect; nearly all actives have a fitted effect of over 40% in size
Target sequence (Q9NUW8 whole entry, looked up): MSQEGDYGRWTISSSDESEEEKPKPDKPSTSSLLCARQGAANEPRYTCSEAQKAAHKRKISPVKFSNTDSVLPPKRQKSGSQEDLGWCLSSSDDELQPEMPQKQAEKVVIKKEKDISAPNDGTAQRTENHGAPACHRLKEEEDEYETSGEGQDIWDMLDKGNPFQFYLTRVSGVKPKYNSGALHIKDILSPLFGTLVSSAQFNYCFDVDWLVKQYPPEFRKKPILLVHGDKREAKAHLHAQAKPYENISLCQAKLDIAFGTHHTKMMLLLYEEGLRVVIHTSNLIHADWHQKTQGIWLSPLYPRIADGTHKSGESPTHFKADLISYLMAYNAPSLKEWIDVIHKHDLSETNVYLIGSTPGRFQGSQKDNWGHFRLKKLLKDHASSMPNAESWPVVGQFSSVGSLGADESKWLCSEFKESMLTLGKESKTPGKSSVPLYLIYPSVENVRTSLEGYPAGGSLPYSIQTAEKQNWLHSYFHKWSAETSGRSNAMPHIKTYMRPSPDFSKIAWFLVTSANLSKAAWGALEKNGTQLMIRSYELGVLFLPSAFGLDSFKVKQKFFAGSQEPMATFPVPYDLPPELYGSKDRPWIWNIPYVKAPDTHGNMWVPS
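Tdp1 1 nM final; 15 min RT w/ cpd; substrate 15 nM, 5 min; beads 10 ug/ml, 10 min; AlphaScreen read. Neg ctrl: no enzyme.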
ELG1 repair inh = qHTS screen for small molecules that inhibit ELG1-dependent DNA repair in human embryonic kidney (HEK293T) cells expressing luciferase-tagged ELG1; Potency, µM (top dose mostly 46.1 µM), for inactives: at the highest dose activity change, negative = inhibition, hits mostly inhibitors; HEK293T ELG1-luciferase reporter, luminescence, 16 h; DNA damage induced by 5-fluorouridine; 330,000 compounds, 2.3% hits; further: potency means the concentration at half of the fitted maximal effect; nearly all actives have a fitted effect of over 55% in size
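5-Fluorouridine DNA damage + compound/DMSO, 2,000 cells/well, 16 h, 37 °C/5% CO2. ONE-Glo, 30 min RT, luminescence. Readout = decrease in reporter signal.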
Giardia killer = Small Molecules that selectively kill Giardia lamblia: qHTS; Giardia lamblia trophozoite viability; activity change, % at 7.66 µM, hits read low; 340,000 compounds, 0.15% hits; AID 540267, 2011; in the data active means activity change below about -80%; inconclusive means between about -30% and that limit;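 further: parasites exposed to compound for two days anaerobically before the ATP read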
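ATP-content bioluminescence gauges trophozoite survival. Cells (100/well) receive compound and incubate anaerobically for 48 hrs at 37 deg C; detection reagent follows for 15-30 min at room temperature.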
IL1B secr inh = qHTS for Inhibitors of Inflammasome Signaling: IL-1-beta AlphaLISA Primary Screen; THP-1 LPS/ATP IL-1B secretion, AlphaLISA, 16 h; active compounds read low; activity change, % at 57.5 µM; 360,000 compounds, 4.7% hits; in the data active means activity change below about -50%; inconclusive means mostly about -30% to -49%
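Secreted IL-1B measured by AlphaLISA bead assay after 16 h compound exposure of THP-1 cells; compounds (final up to 57.5 uM) added 1 h before LPS (250 ng/mL) and ATP (1.25 mM) stimulation; lower signal means less secretion.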
TDP1 cell noCPT = qHTS for Inhibitors of human tyrosyl-DNA phosphodiesterase 1 (TDP1): qHTS in cells in absence of CPT; DT40 Tdp1-/- hTDP1 cells, no CPT, ATP luminescence, 48 h; Potency, µM (titrated, usually from 46.2 µM), for inactives: at the highest dose activity change, negative = growth inhibition, usual class: inhibitors; 420,000 compounds, 15% hits; further: potency means the concentration at half of the fitted maximal effect; nearly all actives have a fitted effect of over 55% in size
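Growth kinetics read by CellTiter-Glo luminescence after ≥48 hr at 37 °C. Cells: DT40 Tdp1-/- stably carrying human TDP1, 400 per well, compound exposure in the absence of CPT (DMSO vehicle).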
DT40 TDP1 CPT = qHTS for Inhibitors of human tyrosyl-DNA phosphodiesterase 1 (TDP1): qHTS in cells in presence of CPT; chicken DT40 Tdp1-/-;hTDP1 cells + 20 nM CPT, ATP luminescence, 48 h; Potency, µM (series often up to 46.2 µM), for the others: at the top dose activity change, negative = growth inhibition, actives largely listed as inhibitors; 420,000 compounds, 12% hits; AID 686979, 2013; further: potency means the concentration at half of the fitted maximal effect; nearly all actives have a fitted effect of over 55% in size
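Chicken DT40 Tdp1-/- cells stably complemented with human TDP1 were seeded at 400 cells/well in medium containing 20 nM camptothecin, exposed to pin-transferred compounds, and grown at 37 °C for at least 48 hr. Viability was read as ATP luminescence.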
Starred values were filed as active, the others as inactive; ? = inconclusive; . = no result shown; [ ] = remark or other dose. Unless noted, the call rests on the fitted dose curve; in most records, active means well fitted curve in the direction sought with a large enough effect; inconclusive means small, poorly fitted or top-dose-only effect, or another doubt; inactive means no such curve, though single readings can be large; an effect the other way counts as inactive or inconclusive. On the % scale 0 is the no-effect control and ±100 the full control effect.

SMILES	TDP1 block	ELG1 repair inh	Giardia killer	IL1B secr inh	TDP1 cell noCPT	DT40 TDP1 CPT
Cc1ccc(-c2csc(/C(C#N)=C/c3ccccc3Cl)n2)cc1	1%[12.3 µM]	.	.	.	6%	1%
CCCCNC(=O)c1nc(-c2cc3ccccc3[nH]2)oc1-c1cccc(C(F)(F)F)c1	.	.	.	-3	?	15µM*
COc1ccccc1NC(=O)C(Sc1ccccc1)c1ccccc1 (centres undefined)	?	-16%	-7	17	?	21µM*
CCN(CC)/C(Sc1ccccc1)=C(\C(Cl)=C(Cl)Cl)[N+](=O)[O-]	5%	5%	1	-89*	?	?
CCN1CCN(c2nnc(-c3ccc(C)cc3)c3ccccc23)CC1	.	-13%	?	?	2%	-13%
ON(CCc1ccccn1)Cc1ccccc1	.	.	11	-3	-4%	-11%
Cn1c(=O)n(C)c2cc(NC(=O)c3ccccc3[N+](=O)[O-])c(Br)cc21	5%	0%	-11	44	?	-15%
CCOC(=O)c1c(NC(=O)COc2ccc(Cl)cc2C)sc(C(C)=O)c1C	2%[2.28 µM]	.	.	.	-29%	-16%
Cc1cccc(-n2ncc3c2CCCC3NC(=O)c2ccncc2)c1C (centres undefined)	.	.	.	18	0.23µM*	-7%
CN(C)c1ccc(-c2nn3c(-c4cc(-c5ccccc5)n[nH]4)nnc3s2)cc1	-1%	.	7	.	3.2µM*	5µM*
COc1cccc(OCC(=O)N2CCC3(CC2)CC(=O)c2ccccc2O3)c1	-2%	-6%	-3	-12	?	?
COc1cccc(Nc2sc(C(=O)c3ccc(F)cc3)c(N)c2C(=O)NCc2ccc(C)cc2)c1	9%	.	.	.	5.2µM*	4.1µM*
Cc1ccc(F)cc1NC(=O)CSc1nnc(CNC(=O)c2ccco2)n1C	4%	-4%	8	20	-8%	-19%
C=C(CC[C@]12OC(C(=O)O)C(O)(C(=O)O)C(C(=O)O)(O1)C(OC(=O)/C=C/[C@@H](C)C[C@@H](C)CC)C2O)[C@@H](OC(C)=O)[C@H](C)Cc1ccccc1 (some centres undefined)	.	.	.	.	7.9µM*	8.9µM*
CCCn1nnnc1NC(=O)c1ccc2ccccc2c1	11%	?	1	49	18µM*	?
CC(=O)CC1(O)C(=O)Nc2ccccc21 (centres undefined)	5%	13%	-7	11	12%	-4%
CCOC1=C2[C@H](c3ccccc3)N(S(=O)(=O)c3ccc(C)cc3)C[C@H]2n2c(=O)n(-c3ccccc3)c(=O)n2C1	.	.	.	-1	-6%	-12%
COc1ccc(/C=C(/NC(=O)c2cccc([N+](=O)[O-])c2)C(=O)O)cc1OC	0%	6%	4	-10	-1%	24%
Nc1scc2c(C(=O)N/N=C/c3ccc(Cl)cc3)nn(-c3ccccc3)c(=O)c12	.	?	-1	-19	7.3µM*	8.2µM*
O=C(NCCCN1CCN(c2ccccc2)CC1)c1cc2c(s1)-c1ccccc1OC2	14%	.	.	.	23µM*	?
COc1cccc(C(=O)N(Cc2cc3cc(C)ccc3[nH]c2=O)CC2CCCO2)c1 (centres undefined)	-3%	0%	-14	?	-23%	?
COc1ccc(CN2CC(=O)N3[C@H]4c5ccc(OC)cc5OC[C@@H]4[C@H](c4ccccc4)[C@]3(C)C2=O)cc1	2%	?	12	-19	18µM*	?
CC(=O)Nc1cccc(OCC(=O)Nc2cccc(S(=O)(=O)N3CCCC3)c2)c1	-20%	?	13	11	21µM*	21µM*
COc1cccc(/C=N/NC(=O)C(=O)N2CCCC2)c1O	-8%	?	-9	117	16µM*	?
CC(C)C(OC(=O)CNC(=O)c1ccccc1)C(=O)Nc1cc(C(F)(F)F)ccc1Cl (centres undefined)	0%	.	.	.	.	.
SMILES	TDP1 block	ELG1 repair inh	Giardia killer	IL1B secr inh	TDP1 cell noCPT	DT40 TDP1 CPT
COc1ccc(-c2csc3ncnc(N4CCN(c5ccccc5[N+](=O)[O-])CC4)c23)cc1	7%[56.1 µM]	5.2µM*	16	-6	18µM*	?
COc1ccccc1-c1nnc(SCC(=O)c2ccc(C3CCCCC3)cc2)n1Cc1ccco1	7%	-16%	18	-19	23µM*	23µM*
COc1cc(CC(=O)OCC(=O)NCC(C)C)cc(OC)c1OC	7%	-1%	2	10	-4%	16%
COc1ccc2cc3c(N)nn(C(=O)c4ccc(F)cc4Cl)c3nc2c1	8%	.	.	.	8.2µM*	9.2µM*
COC(=O)c1cc(NC(=O)CC2C(=O)OCCN2Cc2ccccc2)cc(C(=O)OC)c1 (centres undefined)	7%	.	.	.	-1%	2%
Cc1ccc(S(=O)(=O)N(Cc2cc3cc4c(cc3[nH]c2=O)OCCO4)CC2CCCO2)cc1 (centres undefined)	-1%	-3%	3	-7	-18%	-18%
COc1ccccc1OCCCCN1CCCCC1	.	-1%	11	18	7%	-2%
O=C(Nc1ccccc1C(=O)NC(Cc1ccccc1)C(=O)NC1CCCCCC1)c1ccccc1 (centres undefined)	-1%	?	14	-15	23µM*	?
Cc1ccc(-n2ncc3c(SCc4cccnc4)ncnc32)c(C)c1	5%	?	-30	-13	12µM*	16µM*
Cc1ccc(CS(=O)Cc2ccc(C(=O)NC3CCCC(C)C3C)o2)cc1 (centres undefined)	4%	-4%	13	-4	?	21µM*
O=C(NC(NC(=S)Nc1cccc(Cl)c1)C(Cl)(Cl)Cl)OCc1ccccc1 (centres undefined)	7%	-13%	-7	?	18µM*	?
Cc1c(F)cccc1NC(=O)CCCCCC1NC(=O)NC1C (centres undefined)	-1%	9%	9	-97*	-19%	1%
O=C(CN1CCCc2ccccc21)Nc1cc(S(=O)(=O)N2CCCC2)ccc1Cl	4%	1%	11	-4	?	18µM*
O=C(CCS(=O)(=O)c1ccccc1)N(Cc1cccnc1)c1nc2c(Cl)cccc2s1	3%	.	-25	.	5.2µM*	5.2µM*
CC1(C(=O)Nc2ccc(Cl)cc2)Cc2c(-c3ccc4c(c3)OCO4)ccnc2O1 (centres undefined)	.	.	.	64	?	?
